Experimental data published in PubChem BioAssay AID493221 (Johns Hopkins Ion Channel Center, 2011).
Out of some 2,400 compounds screened, about 1,700 (71%) were called active.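 How the source made its calls: active means choline transporter activity left, mean of duplicates at 10 µM, below buffer-only control mean minus 3 SD; inactive means the rest.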 So high a share suggests a set chosen from earlier hits. Not all results are given here.

biological target: High affinity choline transporter 1 (Homo sapiens) (UniProt Q9GZV3); assay: human choline transporter blockers – cell-based, membrane potential dye, duplicate, confirmation (AID 493221); conditions: CHT-expressing cells, at 10 µM, LV-to-AA substituted CHT, HEK293 cells
Sequence (Q9GZV3 whole entry, looked up): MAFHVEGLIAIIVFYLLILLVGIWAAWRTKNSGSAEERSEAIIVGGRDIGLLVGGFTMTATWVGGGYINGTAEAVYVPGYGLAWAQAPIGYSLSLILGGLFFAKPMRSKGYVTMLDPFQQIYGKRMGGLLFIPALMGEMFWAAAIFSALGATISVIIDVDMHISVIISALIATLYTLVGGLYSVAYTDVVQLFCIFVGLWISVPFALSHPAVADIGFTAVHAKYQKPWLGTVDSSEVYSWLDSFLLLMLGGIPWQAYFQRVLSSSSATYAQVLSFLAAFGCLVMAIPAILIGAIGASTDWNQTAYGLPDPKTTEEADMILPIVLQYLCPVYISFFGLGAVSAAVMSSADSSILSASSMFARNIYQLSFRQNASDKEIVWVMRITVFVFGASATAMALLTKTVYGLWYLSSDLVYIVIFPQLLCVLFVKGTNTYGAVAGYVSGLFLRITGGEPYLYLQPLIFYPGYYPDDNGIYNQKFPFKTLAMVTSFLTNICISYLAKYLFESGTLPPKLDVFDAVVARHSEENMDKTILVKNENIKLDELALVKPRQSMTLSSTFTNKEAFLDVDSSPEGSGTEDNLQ

| SMILES | CHT activity remaining % of control (active compounds read low) |
| --- | --- |
| COC(=O)C(C(=O)Nc1cccc(Cl)c1C)C1CCCC1 (stereo not given) | inactive |
| O=C(Nc1ccccc1C(=O)NCCCn1ccnc1)c1ccc(Cl)cc1Cl | 52.6% (active) |
| O=S(=O)(Cc1cc(Cl)nc(-c2cccnc2)n1)c1ccccc1 | 60.6% (active) |
| COc1ccc(S(=O)(=O)N2CCN(C(=O)NC3CCCCC3)CC2)cc1 | inactive |
| C/C(=N\N=C(N)N)c1ccc(Cl)cc1 | 12.2% (active) |
| C/C(=N/NC(=O)c1cc(Cl)ccc1O)C12CC3CC(CC(C3)C1)C2 | 46.3% (active) |
| CC(Oc1ccc2ccccc2c1)C(=O)NNC(=S)NC(=O)c1ccco1 (stereo not given) | 67% (active) |
| O=[N+]([O-])c1ccccc1Nc1ccc(O)cc1 | 42.1% (active) |
| CCOc1ccccc1Nc1ccc2nonc2c1[N+](=O)[O-] | 33.1% (active) |
| C/C(=N\NC(N)=S)c1cccnc1 | inactive |
| COc1ccc(C(=O)NC(=S)NNC(=O)CCc2ccccc2)cc1 | 66.3% (active) |
| O=c1c2ccccc2nnn1CSc1nc2sc3c(c2c(=O)n1CC1CCCO1)CCC3 (stereo not given) | 24% (active) |
| COc1ccc(NC(=O)c2sc(N)nc2-c2ccccc2)cc1 | 53.4% (active) |
| CC1(C)SC2C(NC(=O)COc3ccccc3)C(=O)N2C1C(=O)O (stereo not given) | inactive |
| O=C(/C=C/c1cn(-c2ccccc2)nc1-c1ccc2c(c1)OCCO2)NCCCN1CCOCC1 | 26.1% (active) |
| CCc1cc2c(N3CCN(c4nnc(CC)s4)CC3)ncnc2s1 | 67.1% (active) |
| CC(C)(C)c1ccc(C(=O)CSc2ncn[nH]2)cc1 | 42.8% (active) |
| CCc1ccccc1N1CN(Cc2ccco2)CNC1=S | inactive |
| CN(Cc1ccccc1)CC(O)COc1ccc(CNCc2cc3ccccc3s2)cc1 (stereo not given) | 53.6% (active) |
| Cc1ccc(C(=O)N/C(=C/C=C/c2ccccc2)C(=O)NCc2ccco2)cc1 | 47.3% (active) |
| Cc1ccc(CS(=O)(=O)c2ncc(Cl)c(C(=O)Nc3nnc(C)s3)n2)cc1 | 25.2% (active) |
| COc1ccc(C(CNC(=O)c2cccc(NS(=O)(=O)c3ccc(C)c(F)c3)c2)N2CCCC2)cc1 (stereo not given) | 38.4% (active) |
| CCC(C)c1ccc(NC(=S)NCc2ccccn2)cc1 (stereo not given) | 45.6% (active) |
| Cc1cc(NS(=O)(=O)c2ccc(NC(=O)C(C)Oc3cccc(C)c3C)cc2)nc(C)n1 (stereo not given) | 13.3% (active) |
| O=C(NCCc1ccc2c(c1)OCCO2)c1cc2ccccc2o1 | 42.2% (active) |

| SMILES | CHT activity remaining % of control (active compounds read low) |
| --- | --- |
| CCOC(=O)N1CCN(C(=O)C2CCN(c3ncnc4c3sc3cccc(F)c34)CC2)CC1 | 68.8% (active) |
| Cc1ccccc1-n1c(C)cc(/C=N/NC(=O)c2ccc(CN3CCOCC3)cc2)c1C | 69.4% (active) |
| COc1ccc(Cn2c(=O)sc3ccccc32)cc1OC | 63.4% (active) |
| Cc1ccc(NNC(=O)c2cccs2)cc1Cl | 64.8% (active) |
| Cn1c2ccccc2c(=O)c2c(O)cccc21 | 65.5% (active) |
| FC(F)(F)c1cccc(NC(=S)Nc2cccc(Cl)c2)c1 | inactive |
| CCCCOc1ccc(Cl)cc1CSc1nncn1N | inactive |
| O=S(=O)(Nc1ccc(Cl)cn1)c1cnc(Cl)c(Br)c1 | inactive |
| Cc1oc2cc([N+](=O)[O-])c(O)c([N+](=O)[O-])c2c1C(=O)c1ccc(Br)cc1 | inactive |
| CC(=O)Nc1nc2c(s1)C(=O)NCC(C)(C)C2 | inactive |
| COc1cc2ccccc2cc1C(=O)Nc1ccc(S(=O)(=O)Nc2cc(C)on2)cc1 | 49.4% (active) |
| CCC(C(=O)N1CCOCC1)n1c(C(=O)OC)cc2occc21 (stereo not given) | 55% (active) |
| Cc1cc(OC(C)C(=O)Nc2ccc(S(=O)(=O)Nc3onc(C)c3C)cc2)cc(C)c1Cl (stereo not given) | 57.7% (active) |
| CC(C)(C)NC(=O)NC(=O)CN1CCC(Cc2ccccc2)CC1 | 43.5% (active) |
| COC(=O)CN1C(C)=Nc2ccc(Br)cc2C1c1ccccc1 (stereo not given) | inactive |
| CCC(Oc1ccccc1C)C(=O)Nc1ccc(S(=O)(=O)Nc2cc(C)on2)cc1 (stereo not given) | 46.2% (active) |
| O=C(Nc1ccn(Cc2ccccc2)n1)c1n[nH]c([N+](=O)[O-])c1Cl | 48.6% (active) |
| CC1CN(S(=O)(=O)c2ccc(C(=O)NN3CCN(C)CC3)cc2)CC(C)O1 (stereo not given) | inactive |
| CCn1c(SCCC(C)C)nnc1-c1c[nH]c2ccccc12 | 67.1% (active) |
| O=C(O/N=C(/c1ccccc1)c1ccncc1)c1ccccc1[N+](=O)[O-] | 60.1% (active) |
| CCN(CC(=O)NCc1ccc(Cl)cc1)C(=O)CSc1ccccc1 | inactive |
| CC(=O)N1CCN(S(=O)(=O)c2cccc(C(=O)NC3CCC(C)CC3)c2)CC1 (stereo not given) | 70.5% (active) |
| COc1ccc(OCC(=O)OCCN(C)C)cc1 | 11.5% (active) |
| CCS(=O)(=O)C1=NSC2=NC(=O)/C(=C\c3ccc(OS(=O)(=O)c4ccccc4)cc3)C(=N)N21 | 53.4% (active) |
| CCCCn1c(SCC(=O)NCC2CCCO2)nc2ccc(N3CCOCC3)cc2c1=O (stereo not given) | inactive |
